High-throughput results deposited in PubChem by National Center for Advancing Translational Sciences (NCATS).
PNC inhibitor: inhibitors of perinucleolar compartment assembly | actives 3.1% (n = 140,000) | activity change (PNC), negative = inhibition, % at 10 µM | PC3M PTB-GFP, PNC prevalence imaging, 16 h; hits give low values;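 active = readout at or below -70, meaning at least 70% loss of cells showing the perinucleolar compartment, a nuclear body marking cancer cells; inconclusive = readout between -30 and a set limit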;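 note: plate controls were DMSO wells for no effect and camptothecin positive control wells for full effect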
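Compounds are pinned in duplicate onto adhered PC3M cells stably expressing GFP-tagged PTB and incubated 16 h at 37 C. Cells are then fixed, nuclei stained with Hoechst, and PNC-positive cells counted.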
HPGD block: HPGD (human) dehydrogenase inhibition. P15428. purified HPGD, NADH fluorescence kinetic, PGE2 substrate. Potency, µM, for inactives: at the highest dose activity change, negative = inhibition, actives largely listed as inhibitors. actives 4.3% (n = 150,000). AID 894; active = well fitted inhibition curve with a large enough effect, not every such curve was filed as active; inconclusive = small, poorly fitted or top-dose-only effect, or another doubt; inactive = no such curve, though single readings can be large or run the other way; note: potency is the fitted concentration of half-maximal effect
Target sequence (P15428 whole entry, looked up): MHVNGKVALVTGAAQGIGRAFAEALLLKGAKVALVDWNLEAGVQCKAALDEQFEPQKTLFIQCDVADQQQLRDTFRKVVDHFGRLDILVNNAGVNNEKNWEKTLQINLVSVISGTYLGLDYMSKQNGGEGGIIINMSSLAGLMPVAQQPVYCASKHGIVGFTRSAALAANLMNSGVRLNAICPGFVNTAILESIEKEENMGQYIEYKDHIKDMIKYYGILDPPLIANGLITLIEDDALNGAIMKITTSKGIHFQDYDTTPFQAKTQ
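NADH formation kinetics: reaction with 30 uM PGE2 and 1 mM NAD+ (final), 20 nM enzyme, Tris-HCl pH 8 with Tween 20, after 15 min compound preincubation at room temperature. Fluorescence change, last versus first of five reads.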
IMPase cell inh: IMPase inhibition in cells; inhibition (IP1 accumulation), % at 46.1 µM; CHO-M1 cells, IP1 accumulation, HTRF TR-FRET ratio; AID 901; 120,000 tested, under 10 active; active = well fitted curve in the direction sought with a large enough effect in the signal ratio, not every such curve was filed as active; inconclusive = small, poorly fitted or top-dose-only effect, or a change in a side signal; inactive = no such curve, though single readings can be large or run the other way; the % refers to the signal ratio;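 note: cells stimulated with carbachol in lithium chloride buffer; plate controls were DMSO basal wells for no effect and reference inhibitor wells for full effect; higher means more IMPase inhibition seen as more IP1 and lower FRET ratio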
Target sequence (P97697 whole entry, looked up): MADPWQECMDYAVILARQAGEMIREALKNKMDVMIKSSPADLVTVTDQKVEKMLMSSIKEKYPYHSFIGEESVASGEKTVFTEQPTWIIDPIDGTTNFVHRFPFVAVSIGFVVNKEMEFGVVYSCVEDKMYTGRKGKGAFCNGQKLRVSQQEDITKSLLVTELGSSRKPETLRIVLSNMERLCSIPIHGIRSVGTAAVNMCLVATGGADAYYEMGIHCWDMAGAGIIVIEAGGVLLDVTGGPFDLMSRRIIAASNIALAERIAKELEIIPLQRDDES
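Carbachol-driven Gq signalling in CHO-M1 cells (2000/well) generates IP1. Compounds that block IMPase raise IP1 and so reduce the FRET signal from Eu-anti-IP1 and d2-IP1 after a 10 min room-temperature lysis.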
ALOX15B inhib: blocks human 15-lipoxygenase 2 activity | actives 0.56% (n = 110,000) | AID 881 | purified 15hLO-2, xylenol orange hydroperoxide absorbance | O15296 | Potency, µM (titrated, usually from 57.1 µM), inactives show at the top dose activity change, negative = inhibition, hits mostly inhibitors; note: potency is the fitted concentration of half-maximal effect; nearly all actives have a fitted effect of over 60% in size
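Purified human 15hLO-2 (50 nM) preincubated 15 min with compound, then 45 uM arachidonic acid for 90 min at RT in 25 mM Hepes pH 7.5, 0.01% Triton X-100. Hydroperoxide detected by Fe-xylenol orange; 573/405 nm absorbance ratio.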
IMPase Li inh: membrane-permeable IMPase blocker, potentiated with lithium; CHO-M1 cells, IP1 TR-FRET (IP-One), carbachol + lithium; actives 0.35% (n = 210,000); AID 1457; Potency, µM (titrated, usually from 59.4 µM), without a hit: at the top dose activity, negative = IMPase inhibition, actives largely listed as inhibitors;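 note: IP1 builds up when IMPase is blocked and the TR-FRET signal falls; potency is the fitted concentration of half-maximal effect; plate controls were basal vehicle for no effect and high inhibitor control for full effect; nearly all actives have a fitted effect of over 50% in size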
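Lithium-sensitised IP1 accumulation assay; M1-expressing CHO cells treated 30 min at 37C with compound. Competitive antibody detection by time-resolved FRET followed a 10 min room-temperature lysis step.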
ALOX12 inhib: blocks human 12-lipoxygenase activity | P18054 | purified 12-hLO, xylenol orange hydroperoxide absorbance | Potency, µM (doses to about 57.1 µM), for inactives: at the highest dose activity change, negative = inhibition, usual class: inhibitors | actives 0.12% (n = 150,000); note: potency is the fitted concentration of half-maximal effect; nearly all actives have a fitted effect of over 55% in size
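Xylenol orange chromogenic assay: hydroperoxide from 12hLO oxidises Fe(II), giving red-shifted Fe(III)-XO absorbance. Conditions: 150 nM enzyme, 40 uM arachidonic acid, 25 mM Hepes pH 7.0, 0.01% Triton X-100, 30 min, room temperature.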
Active calls of the source: *; ! = a repeat was not active; [ ] = dose if it differs, or a comment. Hits are enriched below; roughly 5.4% of the tested compounds scored in any of these assays. Unless noted, calls come from the whole dose curve; as a rule, active = well fitted curve in the direction sought with a large enough effect; inconclusive = small, poorly fitted or top-dose-only effect, or another doubt; inactive = no such curve, though single readings can be large; an effect the other way counts as inactive or inconclusive. Unless noted, % is set by controls: 0 for no effect and ±100 for the full control effect.

`Nc1ncnc2c1ncn2[C@H]1O[C@@H](C(=O)OCCO)[C@@H](O)[C@H]1O` gave HPGD block -2.8%, ALOX15B inhib -4.7%[11.4 µM], IMPase Li inh -5.4% and ALOX12 inhib 4.2%[11.4 µM].
Screening Cc1ccc(-c2csc3ncn(-n4c(C)ccc4C)c(=O)c23)o1 returned PNC inhibitor inconclusive, HPGD block 28.2µM*, IMPase cell inh 9.6, ALOX15B inhib -2.3%, IMPase Li inh 19.6%[38.3 µM] and ALOX12 inhib -29.3%.
Screening c1ccc2oc(C3=NNC(=NC4CC4)SC3)cc2c1 returned PNC inhibitor 83.4, HPGD block inconclusive, IMPase Li inh -1.6% and ALOX12 inhib -21.1%.
Screening CN1/C(=C\C(=O)c2ccccc2Cl)c2ccccc2CC1(C)C returned PNC inhibitor inconclusive, HPGD block 17.8µM*, IMPase Li inh 16.1% and ALOX12 inhib -9.4%.
O=C(Nc1ccc2ccccc2c1)[C@H]1C[C@@H]1[C@H](NP(=O)(c1ccccc1)c1ccccc1)c1ccccc1 was read as HPGD block -14.0%, ALOX15B inhib 28.2%, IMPase Li inh -12.9% and ALOX12 inhib -5.6%.
`Cc1ccc(/C=N/NC(=O)c2cccnc2)o1` gave IMPase Li inh -3.3%.
For N#Cc1ccc(CN2CC[C@@]3(CCCN(S(=O)(=O)c4ccccc4)C3)C2)cc1 the results were HPGD block -5.7%, ALOX15B inhib 12.1%, IMPase Li inh 19.0% and ALOX12 inhib -1.5%.
For Cn1nnc2cc(C(=O)N3CCCCCC3)ccc21 the results were PNC inhibitor inconclusive, HPGD block 3.16µM*, IMPase Li inh 2.1% and ALOX12 inhib -5.9%.
`Cc1nnc(Nc2ccc(C(=O)N3CCOCC3)cc2)c2ccccc12` gave PNC inhibitor 6.9, HPGD block 15.8µM*, IMPase cell inh -7.2, ALOX15B inhib -2.0%, IMPase Li inh 21.8%[38.3 µM] and ALOX12 inhib 4.5%.
Screening O=C(NCc1cccs1)c1ccncc1 returned PNC inhibitor 14.3, HPGD block 1.1%, IMPase cell inh -11.1, ALOX15B inhib 1.0%, IMPase Li inh -2.8% and ALOX12 inhib -1.8%.
Screening Cc1nn2c(-c3cccc(NC(=O)c4ccc(Cl)cc4)c3)nnc2c2ccccc12 returned IMPase cell inh 3.4.
Screening CCCCOC(=O)Nc1ccc(N2CCCCC2)cc1 returned PNC inhibitor -16.3, HPGD block -23.6%, IMPase cell inh 9.7, ALOX15B inhib -10.8%, IMPase Li inh 2.8%[38.3 µM] and ALOX12 inhib 6.6%.
For COc1ccc(-c2nc3cnc(OC)nc3n(CCc3ccccc3)c2=O)cc1 the results were ALOX15B inhib -2.0% and IMPase Li inh 7.08µM*.
For CO[C@@H]1[C@@H]2OP(=O)(O)OC[C@H]2O[C@H]1n1c(Sc2ccc(Cl)cc2)nc2c(N)ncnc21 the results were HPGD block -4.4%, ALOX15B inhib -8.5%[0.0915 µM], IMPase Li inh -5.7% and ALOX12 inhib -2.3%[0.00818 µM].
For CCN(CC)C(=O)N1c2ccccc2C=Cc2ccccc21 the results were PNC inhibitor -105.1*, HPGD block -0.2%, IMPase cell inh 6.7, ALOX15B inhib -3.7%, IMPase Li inh 6.3%[38.3 µM] and ALOX12 inhib -0.2%.
Screening CC(Sc1ccc2ccccc2n1)C(=O)O (centres undefined) returned PNC inhibitor 2.4, HPGD block inconclusive, IMPase cell inh inconclusive, ALOX15B inhib 1.9%, IMPase Li inh 8.91µM* and ALOX12 inhib -6.7%.
O=C(c1cccc(COc2cccc3ccccc23)c1)N1CCCC1 was read as PNC inhibitor 132.3, HPGD block 20µM*, IMPase cell inh 2.9, IMPase Li inh 7.4% and ALOX12 inhib 0.3%.
For C=CCOC(=O)c1[nH]c2c(c1C)C(=O)CC(c1ccco1)C2 (centres undefined) the results were PNC inhibitor -29.2, HPGD block -12.7%, IMPase cell inh 7.8, ALOX15B inhib -9.3%, IMPase Li inh 28.3%[38.3 µM] and ALOX12 inhib -10.3%.
`Cn1c(=O)c2c(nc(SCC(=O)O)n2Cc2cc3c(cc2Cl)OCO3)n(C)c1=O` gave PNC inhibitor 58.2, HPGD block 25.1µM*, IMPase cell inh 4.3, ALOX15B inhib -10.2%, IMPase Li inh 13.5%[38.3 µM] and ALOX12 inhib 2.7%.
`Cc1c(Cc2ccccc2)c(=O)oc2cc(O)cc(O)c12` gave IMPase Li inh 0.4%.
For O=C(c1ccc(C(=O)N2CCCCCC2)cc1)N1CCCCCC1 the results were PNC inhibitor 63.4, HPGD block 7.94µM*, IMPase cell inh -5.9, IMPase Li inh -0.4% and ALOX12 inhib 3.0%.
For O=C(O)Cc1ccc(C(=O)c2cccs2)s1 the results were PNC inhibitor 5.6, HPGD block 12.6µM*, IMPase cell inh -3.7, ALOX15B inhib -13.0%, IMPase Li inh -9.0%[38.3 µM] and ALOX12 inhib -10.1%.
CCOC(=O)c1cnn(-c2ncnc3sc4c(c23)CCC4)c1N was read as PNC inhibitor -0.3, HPGD block 7.94µM*, IMPase cell inh 5.3, ALOX15B inhib 1.8%, IMPase Li inh -1.4%[38.3 µM] and ALOX12 inhib 4.2%.
C=C(C)Cn1c(SCC)nc2ccccc2c1=O was read as PNC inhibitor 5.6, HPGD block 3.4%, IMPase cell inh -0.9, ALOX15B inhib 1.3%, IMPase Li inh 0.1% and ALOX12 inhib 1.6%.
For CC(C)(C)c1[nH]c2ccccc2c1/C=N/O the results were PNC inhibitor 6.9, HPGD block 2µM*, IMPase cell inh -3.2, ALOX15B inhib -0.4%, IMPase Li inh 4.4%[38.3 µM] and ALOX12 inhib -10.4%.
For COc1ccc2c(c1)C(=O)[C@H](OC(=O)Nc1ccc(OC(F)F)cc1)[C@@H](c1ccc(OC)c(Br)c1)O2 the results were HPGD block -8.3% and IMPase Li inh 0.3%.
For O=C(/C=C/c1ccc(Cl)cc1Cl)NCCSc1ccccc1 the results were PNC inhibitor -5.6, HPGD block -6.6%, IMPase Li inh 11.0% and ALOX12 inhib -0.2%.
Screening CC(Oc1ccc(Cl)cc1Cl)C(=O)Nc1ccncc1 (centres undefined) returned PNC inhibitor inconclusive, IMPase cell inh 13.7, ALOX15B inhib 8.2% and ALOX12 inhib -16.7%.
OCCN(Cc1ccccc1)Cc1cccc(F)c1 was read as PNC inhibitor 4.0, HPGD block -5.8%, IMPase cell inh 10.2, ALOX15B inhib -11.2%, IMPase Li inh 4.3%[38.3 µM] and ALOX12 inhib -7.4%.
`O=C(NCCOCCOCCNC(=O)c1ccccc1)c1ccccc1` gave IMPase Li inh -1.2%.
CN(Cc1ccco1)c1cc(-c2ccoc2)ncn1 was read as ALOX15B inhib 16.0% and IMPase Li inh 5.7%.
